Values joined by “and” are separate entries in the source; they are usually repeats but may differ in a detail not shown here. Equal entries are not always repeated. Screen size: about 5,500 compounds; about 2,000 (36%) were called active. Inconclusive results (about 18%) are left out. Cut-off read from the data, not from the text of the source: active = normalized growth mostly below about 0.91 (no sharp cut-off); inconclusive = no clear call, values can overlap the other calls; inactive = mostly above about 0.92. The list shows a part of the results.
Test: chemical genetic growth profiling, strain panel (AID 1159580);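 note: tested at 20 µM; growth read once vehicle control cultures reached saturation at 30 °C; 1 = growth at the plate median or of vehicle wells; lower values mean less growth of the strain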
Conditions: growth OD

Measured: normalized growth

O=[N+]([O-])/C=C/c1ccsc1
active: S. cerevisiae deletion strains, locus YAL013W, strain DEP1, active compounds read low 0.0965 | S. cerevisiae deletion strains, locus YAR019C, strain CDC15, active compounds read low 0.0973 | S. cerevisiae deletion strains, locus YBL105C, strain PKC1, active compounds read low 0.088 | S. cerevisiae deletion strains, locus YBR135W, strain CKS1, active compounds read low 0.0811 | S. cerevisiae deletion strains, locus YBR136W, strain MEC1, active compounds read low 0.0958 | S. cerevisiae deletion strains, locus YBR160W, strain CDC28, active compounds read low 0.0863 | S. cerevisiae deletion strains, locus YBR229C, strain ROT2, active compounds read low 0.0538 | S. cerevisiae deletion strains, locus YCL061C, strain MRC1, active compounds read low 0.0534 | S. cerevisiae deletion strains, locus YDL017W, strain CDC7, active compounds read low 0.0862 | S. cerevisiae deletion strains, locus YDL028C, strain MPS1, active compounds read low 0.108 | S. cerevisiae deletion strains, locus YDL101C, strain DUN1, active compounds read low 0.0979 and 0.0659 | S. cerevisiae deletion strains, locus YDL108W, strain KIN28, active compounds read low 0.1 | S. cerevisiae deletion strains, locus YDL132W, strain cdc53, active compounds read low 0.0899 | S. cerevisiae deletion strains, locus YDL214C, strain PRR2, active compounds read low 0.0917 | S. cerevisiae deletion strains, locus YDR052C, strain DBF4, active compounds read low 0.0918 | S. cerevisiae deletion strains, locus YDR054C, strain cdc34, active compounds read low 0.0966 | S. cerevisiae deletion strains, locus YDR150W, strain NUM1, active compounds read low 0.319 | S. cerevisiae deletion strains, locus YDR226W, strain ADK1, active compounds read low 0.377 | S. cerevisiae deletion strains, locus YDR477W, strain SNF1, active compounds read low 0.0976 | S. cerevisiae deletion strains, locus YEL061C, strain CIN8, active compounds read low 0.0749 | S. cerevisiae deletion strains, locus YER123W, strain YCK3, active compounds read low 0.0988 | S. cerevisiae deletion strains, locus YER133W, strain GLC7, active compounds read low 0.0944 | S. cerevisiae deletion strains, locus YFL009W, strain cdc4, active compounds read low 0.09 | S. cerevisiae deletion strains, locus YFL029C, strain CAK1, active compounds read low 0.0924 | S. cerevisiae deletion strains, locus YFR003C, strain YPI1, active compounds read low 0.126 | S. cerevisiae deletion strains, locus YFR019W, strain FAB1, active compounds read low 0.0932 | S. cerevisiae deletion strains, locus YFR028C, strain CDC14, active compounds read low 0.0832 | S. cerevisiae deletion strains, locus YGR040W, strain KSS1, active compounds read low 0.102 | S. cerevisiae deletion strains, locus YGR052W, strain FMP48, active compounds read low 0.105 | S. cerevisiae deletion strains, locus YGR078C, strain PAC10, active compounds read low 0.0512 | S. cerevisiae deletion strains, locus YGR092W, strain DBF2, active compounds read low 0.101 | S. cerevisiae deletion strains, locus YHR030C, strain SLT2, active compounds read low 0.086 and 0.114 | S. cerevisiae deletion strains, locus YHR079C, strain IRE1, active compounds read low 0.115 | S. cerevisiae deletion strains, locus YHR082C, strain KSP1, active compounds read low 0.122 | S. cerevisiae deletion strains, locus YHR087W, strain rtc3, active compounds read low 0.0574 | S. cerevisiae deletion strains, locus YHR205W, strain SCH9, active compounds read low 0.014 | S. cerevisiae deletion strains, locus YIL147C, strain SLN1, active compounds read low 0.266 | S. cerevisiae deletion strains, locus YJL095W, strain BCK1, active compounds read low 0.104 | S. cerevisiae deletion strains, locus YJL128C, strain PBS2, active compounds read low 0.0942 | S. cerevisiae deletion strains, locus YJL157C, strain FAR1, active compounds read low 0.0861 | S. cerevisiae deletion strains, locus YJL187C, strain SWE1, active compounds read low 0.0512 | S. cerevisiae deletion strains, locus YJR016C, strain ILV3, active compounds read low 0.0858 | S. cerevisiae deletion strains, locus YJR043C, strain POL32, active compounds read low 0.0674 | S. cerevisiae deletion strains, locus YJR066W, strain TOR1 (second series), active compounds read low 0.0922 | S. cerevisiae deletion strains, locus YJR066W, strain TOR1, active compounds read low 0.121 | S. cerevisiae deletion strains, locus YJR075W, strain HOC1, active compounds read low 0.072 | S. cerevisiae deletion strains, locus YKL048C, strain ELM1, active compounds read low 0.109 | S. cerevisiae deletion strains, locus YKL067W, strain YNK1, active compounds read low 0.0882 | S. cerevisiae deletion strains, locus YKL101W, strain HSL1, active compounds read low 0.0953 | S. cerevisiae deletion strains, locus YKL190W, strain CNB1, active compounds read low 0.0559 | S. cerevisiae deletion strains, locus YKL193C, strain SDS22, active compounds read low 0.0818 | S. cerevisiae deletion strains, locus YKL203C, strain TOR2, active compounds read low 0.102 | S. cerevisiae deletion strains, locus YLR039C, strain RIC1, active compounds read low 0.0823 | S. cerevisiae deletion strains, locus YLR058C, strain SHM2 (second series), active compounds read low 0.0499 | S. cerevisiae deletion strains, locus YLR085C, strain ARP6, active compounds read low 0.0726 | S. cerevisiae deletion strains, locus YLR113W, strain HOG1, active compounds read low 0.133 | S. cerevisiae deletion strains, locus YLR133W, strain CKI1, active compounds read low 0.107 | S. cerevisiae deletion strains, locus YLR262C, strain YPT6, active compounds read low 0.074 | S. cerevisiae deletion strains, locus YLR403W, strain SFP1, active compounds read low 0.0115 | S. cerevisiae deletion strains, locus YML070W, strain DAK1, active compounds read low 0.0892 | S. cerevisiae deletion strains, locus YML094W, strain GIM5, active compounds read low 0.0766 | S. cerevisiae deletion strains, locus YMR001C, strain CDC5, active compounds read low 0.0846 | S. cerevisiae deletion strains, locus YMR205C, strain PFK2 (second series), active compounds read low 0.0874 | S. cerevisiae deletion strains, locus YMR219W, strain ESC1, active compounds read low 0.0511 | S. cerevisiae deletion strains, locus YMR263W, strain SAP30, active compounds read low 0.0973 | S. cerevisiae deletion strains, locus YMR277W, strain FCP1, active compounds read low 0.0872 | S. cerevisiae deletion strains, locus YNL006W, strain LST8, active compounds read low 0.0854 | S. cerevisiae deletion strains, locus YNL020C, strain ARK1, active compounds read low 0.0962 | S. cerevisiae deletion strains, locus YNL153C, strain GIM3, active compounds read low 0.0541 | S. cerevisiae deletion strains, locus YNL161W, strain CBK1, active compounds read low 0.0827 | S. cerevisiae deletion strains, locus YNL183C, strain NPR1, active compounds read low 0.113 | S. cerevisiae deletion strains, locus YNL207W, strain RIO2, active compounds read low 0.0963 | S. cerevisiae deletion strains, locus YNL222W, strain SSU72, active compounds read low 0.0831 | S. cerevisiae deletion strains, locus YNL298W, strain CLA4 (second series), active compounds read low 0.0744 | S. cerevisiae deletion strains, locus YNL307C, strain MCK1 (second series), active compounds read low 0.106 | S. cerevisiae deletion strains, locus YNL322C, strain KRE1, active compounds read low 0.238 | S. cerevisiae deletion strains, locus YNR030W, strain Alg12, active compounds read low 0.0788 | S. cerevisiae deletion strains, locus YOL078W, strain AVO1, active compounds read low 0.0843 | S. cerevisiae deletion strains, locus YOL136C, strain PFK27, active compounds read low 0.0965 | S. cerevisiae deletion strains, locus YOR061W, strain CKA2, active compounds read low 0.0882 | S. cerevisiae deletion strains, locus YOR119C, strain RIO1, active compounds read low 0.112 | S. cerevisiae deletion strains, locus YOR231W, strain MKK1, active compounds read low 0.109 | S. cerevisiae deletion strains, locus YOR329C, strain SCD5, active compounds read low 0.0876 | S. cerevisiae deletion strains, locus YPL031C, strain PHO85, active compounds read low 0.0965 | S. cerevisiae deletion strains, locus YPL055C, strain LGE1, active compounds read low 0.254 | S. cerevisiae deletion strains, locus YPL153C, strain RAD53, active compounds read low 0.0949 | S. cerevisiae deletion strains, locus YPL204W, strain HRR25, active compounds read low 0.0984 | S. cerevisiae deletion strains, locus YPL209C, strain IPL1, active compounds read low 0.0842 | S. cerevisiae deletion strains, locus YPL241C, strain CIN2, active compounds read low 0.106 | S. cerevisiae deletion strains, locus YPL256C, strain CLN2, active compounds read low 0.133 | S. cerevisiae deletion strains, locus YPR025C, strain CCL1, active compounds read low 0.0831 | S. cerevisiae deletion strains, locus YPR106W, strain ISR1, active compounds read low 0.0863 | S. cerevisiae deletion strains, locus YPR111W, strain DBF20, active compounds read low 0.0864 | S. cerevisiae deletion strains, locus YPR135W, strain CTF4, active compounds read low 0.212 | S. cerevisiae deletion strains, strain NNK1, active compounds read low 0.0961 | S. cerevisiae deletion strains, strain TSCII, active compounds read low 0.0894 | S. cerevisiae strains, strain wild type, active compounds read low 0.0538
